Among the data in PubChem BioAssay (NCI) are growth inhibition values, retold here.

Compounds without any hit were thinned out: in the full panel of roughly 79,000, 15% have a hit. A number with no mark means an inactive call. Calls of active or inactive are those of the source. Rule as the data show it: active = growth inhibition above about 70%; inactive = the rest.

The nature of this assay: NCI Yeast Anticancer Drug Screen. Data for the rad50 strain (AID 155).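 Also: 0% = growth of vehicle-only cultures of the same strain.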 The conditions noted are these: S. cerevisiae rad50 strain growth inhibition; at 50.0 µM; hits give high values. The method in brief: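 Cells are treated with compound, grown, and their growth is then scored against vehicle-only cultures of the same repair-deficient yeast strain.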
As to `CC(C)N=C(NC(C)C)SCCCCCCSC(=NC(C)C)NC(C)C`, the growth inhibition was 12.3%. For `CCCCCOC(=S)SSSC(=S)OCCCCC`, the growth inhibition is 8.65%. On to `CCCCCCCCCCCCCCCC[N+](C)(C)CC(=O)O`, for which the growth inhibition was -12.2%. Take `Cc1cc(C)c([O-])c(-[n+]2c(-c3ccccc3)cc(-c3ccccc3)cc2-c2ccccc2)c1`: the growth inhibition was 90.8% (active). For the compound `CC(=O)NNc1ccc(Cl)cc1[N+](=O)[O-]`, the growth inhibition was 51%. The figure for `O=C(NC(=Nc1ccccc1)SCCSC(=Nc1ccccc1)NC(=O)c1ccccc1)c1ccccc1` is 85.6% (active); for `CN(C)CCCNc1ccc(O)c2c1C(=O)c1ccccc1C2=O` it is 89.9% (active); for `COC(=O)C(=O)C(/C=N/C(=S)NCCc1ccc(OC)c(OC)c1)=C(/O)c1ccc([N+](=O)[O-])cc1` it is 0.3%.

For the compound `CCCC(=O)OCC1CC2C=CC1C2` (stereo not given), the growth inhibition was -6.25%. With `CN(NC(=O)/C(=C/c1cc(Cl)cc(Cl)c1O)NC(=O)c1ccccc1)c1cnn(-c2ccccc2)c(=O)c1Cl` the figure was 52.9%; with `CC(C)N(C(=O)CC1(O)CCCCC1)C(C)C`, -0.25%. The figure for `COC(=O)C1C(c2ccccc2)=N[C@@H](c2ccccc2)[C@H]1C(=O)OC` (stereo not given in full) is 17.4%; for `O=C1C(=Cc2ccccc2O)N=C(c2ccccc2)N1n1c(-c2ccccc2)nc2ccccc2c1=O` it is 58%; for `CCOc1ccc2c(c1)[n+]([O-])c(-c1ccc([N+](=O)[O-])cc1)c(N)[n+]2[O-]` it is 95% (active).

In the case of `O=C(NCCCNCCCCNCCCNC(=O)c1cc(-c2ccccc2)nc2ccccc12)c1cc(-c2ccccc2)nc2ccccc12`, the growth inhibition was 90.2% (active).

Take `CC1=C(C(=O)Nc2cccc3ccccc23)C(c2cccc([N+](=O)[O-])c2)C(C(=O)Nc2cccc3ccccc23)=C(C)N1`: the growth inhibition was 76.2% (active). With `O=C1OC(c2ccc(O)cc2)Sc2ccccc21` (stereo not given), the growth inhibition was 81.1% (active). With `CC(C)(C)c1ccc(-c2nc3ccccc3c(=O)o2)cc1` the figure was 55.7%; with `O=C(N/C(=C/c1ccc(Cl)cc1Cl)c1nc2ccccc2s1)c1ccccc1`, 98.6% (active).

`O=C(O)C/C(=C\c1ccco1)C(=O)O`: the growth inhibition is 44.9%. The figure for `CN(C)Cc1cc(N=Nc2ccc(Cl)c(Cl)c2)ccc1O` is 86.5% (active); for `CC(=O)OC1C(O)C(C)OC(OC(=O)C2CCC3C(C2)OC2(CC(OC(=O)/C=C/c4ccccc4)C(C)CO2)C32CO2)C1OC1OC(C)C(O)C(O)C1O` (stereo not given) it is 88% (active); for `O=C1c2ccccc2C(=O)c2c(/C=C\N3CCCCC3)ccnc21` it is 87.7% (active).

`CCN(CC)c1ccc(NC(CC(O)c2ccccc2)c2ccccc2)cc1` (stereo not given): the growth inhibition was -24%. The figure for `CCOC(=O)Nc1nc2ccc(SC#N)cc2s1` is 92.9% (active); for `CSC(SC)C(SC)SC` it is 1.65%; for `N#CC(C(=O)C(=O)Nc1ccc(Cl)cc1)c1c(Cl)cccc1Cl` (stereo not given) it is 56.2%. Turning to `CN(/N=C\c1cccc([N+](=O)[O-])c1)C(c1cccc([N+](=O)[O-])c1)N(C)/N=C/c1cccc([N+](=O)[O-])c1` (stereo not given), the growth inhibition was 43%.

As to `Oc1cc(Br)cc2cc(Br)cnc12`, the growth inhibition was 84.4% (active). For `COc1ccccc1C(C)c1ccc2ccccc2c1C(=O)O` (stereo not given), the growth inhibition was 94.6% (active). With `Cc1ccnc2[nH]c3ccccc3c(=O)c12` the figure was 81.5% (active); with `COc1cc(OC)c(/C=C\c2ccnc3ccccc23)c(OC)c1`, 81.6% (active); with `COC(=O)C1(COCc2ccccc2)CCCC2OC21` (stereo not given), 2.95%. Consider `O=[N+]([O-])/C(=C\c1cccs1)c1ccccc1`, for which the growth inhibition was 99.2% (active).

Take `Cc1cc(C(O)(c2cc(C)c(O)c(C(=O)O)c2)c2cc(C)c(O)c(C(=O)O)c2)cc(C(=O)O)c1O`: the growth inhibition is 12.4%. The figure for `CC(C)C(C)(C(=O)O)C(C)C` is 13.8%. The figure for `CN(Cc1cc(Cl)cc(Cl)c1)CC(C(=O)c1ccccc1)c1ccccc1` (stereo not given) is 81.7% (active).

Regarding `O=c1[nH]c(Cc2ccccc2)nc2c1sc1nc3ccccc3n12`, the growth inhibition is 25.2%. The figure for `CC(NNC(=S)N1CCCC1)c1cccnn1` (stereo not given) is 89% (active); for `Cc1ccc2c(c1)C(O)(c1ccccc1)CCS2` (stereo not given) it is 90.2% (active).
